KB-V1 cytotox: qHTS assay for MDR1-selective chemotherapeutics: Primary screen using the drug-selected MDR subline cells KB-V1; KB-V1 MDR cells viability, CellTiter-Glo, 72 h; Potency, µM (series often up to 46.1 µM), usual class: cytotoxic; 3.4% of 400,000 active; further: nearly all actives have a fitted effect of over 60% in size
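Drug-selected KB-V1 cells, grown in DMEM lacking phenol red with 10% FBS, receive compound titrations; after three days at 37 degrees C, surviving cell ATP is quantified by CellTiter-Glo luminescence and responses normalized and curve-fitted.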
TDP1 cell CPT: qHTS for Inhibitors of human tyrosyl-DNA phosphodiesterase 1 (TDP1): qHTS in cells in presence of CPT; chicken DT40 Tdp1-/-;hTDP1 cells + 20 nM CPT, ATP luminescence, 48 h; Potency, µM (titrated, usually from 46.2 µM), without a hit: at the top dose activity change, negative = growth inhibition, usual class: inhibitors; 12% of 420,000 active; AID 686979, 2013; further: nearly all actives have a fitted effect of over 55% in size
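Chicken DT40 Tdp1-/- cells complemented with human TDP1, 400 cells/well, exposed to compounds plus 20 nM camptothecin for at least 48 h at 37 C; viability read as ATP content by CellTiter-Glo luminescence.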
HT1080 IDH1KD tx: qHTS for induction of synthetic lethality in tumor cells producing 2HG: qHTS for the HT-1080-IDH1KD cell line; 2% of 360,000 active; Potency, µM (top dose mostly 46.1 µM), for inactives: at the top dose activity, negative = toxicity, actives largely listed as cytotoxic; HT-1080 IDH1 knockdown viability, ATP luminescence, 48 h; AID 686971, 2013;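 further: 0% = DMSO wells and -100% = cell-free medium wells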
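Knockdown cells (IDH1KD HT-1080) received compounds 2 h after plating at 750 cells/well and were kept 48 h at 37 °C in 5% FBS RPMI. A CellTiter-Glo luminescence read gave % activity for curve fitting.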
HT1080NT lethal: qHTS for induction of synthetic lethality in tumor cells producing 2HG: qHTS for the HT-1080-NT fibrosarcoma cell line. HT-1080-NT fibrosarcoma viability, CellTiter-Glo ATP luminescence, 48 h. 1.6% of 360,000 active. AID 686970, 2013. Potency, µM (doses to about 46.1 µM), without a hit: at the highest dose activity, negative = less viability, usual class: cytotoxic;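 further: NT is the 2HG producing partner of a matched IDH1 knockdown line; 0% = DMSO-treated cells and -100% = media-only wells without cells; nearly all actives have a fitted effect of over 55% in size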
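Toxicity toward the 2HG-producing NT line was scored as %Activity, normalised to DMSO and no-cell wells, from CellTiter-Glo luminescence after 48 hours' treatment.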
DT40 TDP1 no CPT: qHTS for Inhibitors of human tyrosyl-DNA phosphodiesterase 1 (TDP1): qHTS in cells in absence of CPT | DT40 Tdp1-/- hTDP1 cells, no CPT, ATP luminescence, 48 h | Potency, µM (doses to about 46.2 µM), for inactives: top-dose activity change, negative = growth inhibition, most hits filed as inhibitors | 15% of 420,000 active | AID 686978, 2013; further: nearly all actives have a fitted effect of over 55% in size
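Stably hTDP1-transfected Tdp1-null chicken DT40 cells were treated with library compounds minus camptothecin and grown for at least 48 hr at 37 °C, after which cellular ATP was quantified by luminescence.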
KB-3-1 tox: qHTS assay for MDR1-selective chemotherapeutics: Primary screen using the parental adenocarcinoma cell KB-3-1; KB-3-1 viability, CellTiter-Glo ATP luminescence, 72 h; Potency, µM (top dose mostly 46.1 µM), most hits filed as cytotoxic; 1.4% of 400,000 active; further: nearly all actives have a fitted effect of over 60% in size
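Here the drug-naive KB-3-1 line serves as comparator for MDR sub-line selectivity; cells received compound titrations, 72 h at 37 °C, then CellTiter-Glo readout.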
Starred values were filed as active, the others as inactive; i = inactive; ? = inconclusive; · = not tested or not shown. The list is not random: actives were taken first. Their share in the collection is about 19%. The call rests on the fitted dose curve; in most records, active means well fitted curve in the direction sought with a large enough effect; inconclusive means small, poorly fitted or top-dose-only effect, or another doubt; inactive means no such curve, though single readings can be large; an effect the other way counts as inactive or inconclusive. Unless noted, on the % scale 0 is the no-effect control and ±100 the full control effect; potency means the concentration at half of the fitted maximal effect.

SMILES | KB-V1 cytotox | TDP1 cell CPT | HT1080 IDH1KD tx | HT1080NT lethal | DT40 TDP1 no CPT | KB-3-1 tox
CCOC(=O)c1c(-c2ccc(C)o2)csc1NC(=O)CN1CCCCC1 | ? | ? | ? | ? | 21µM* | i
COc1cccc(-c2ccc3ncnc(NCc4cccs4)c3c2)c1 | i | ? | · | · | ? | i
Cc1c(C)c2c(OCC(=O)NCc3ccccn3)cc3c(c2oc1=O)CCC(C)(C)O3 | ? | 15µM* | -4% | -5% | 16µM* | i
CCCCNC(=S)N/N=C/c1ccccc1F | ? | ? | 0% | 3% | 15µM* | i
O=S1(=O)CC(N2CCN(c3ccccn3)CC2)CN1C1CCCCC1 (stereo unspecified) | i | -29% | -3% | 2% | -30% | i
CC(C)c1ccc(NC(=O)c2cc3c(s2)-c2ccccc2SC3)cc1 | · | 18µM* | · | · | ? | ·
Cc1ccc(-c2nc3c(c(=O)[nH]c(=O)n3CC(C)C)n2CC(C)C)cc1[N+](=O)[O-] | ? | ? | -9% | -26% | 29µM* | i
COc1ccccc1CNC(=O)c1cc2ccc3ccc(C)[nH]c3c2n1 | ? | 18µM* | · | · | 16µM* | i
CCN(C(=O)CCNC(=O)Cn1cnc2ccccc2c1=O)c1ccccc1F | ? | -2% | 9% | -1% | -22% | i
CC(NC(=O)c1cn(C)c2ccc(S(=O)(=O)N3CCCC3)cc2c1=O)c1ccccc1 (stereo unspecified) | i | ? | -1% | 2% | -11% | i
COc1ccc(C2CC(=O)c3c([nH]c(C(=O)OC4CCC(C)CC4)c3C)C2)cc1OC (stereo unspecified) | · | ? | · | · | -14% | ·
COc1cc(OC)c(NS(=O)(=O)c2c(C(=O)N3CCCCCC3)c(C)n(C)c2C)cc1Cl | i | ? | · | · | 21µM* | i
Cc1ccc2oc(=O)n(Cc3ccccc3Cl)c2c1 | i | 1% | · | · | -13% | i
CC(NC(=O)c1ccc(Nc2nc3ccccc3n3nnnc23)cc1)c1ccccc1 (stereo unspecified) | i | 13µM* | · | · | 7.3µM* | i
C[C@H]1CN([C@@H](C)CO)C(=O)CCCn2cc(nn2)CO[C@@H]1CN(C)C(=O)CCC(F)(F)F | i | -14% | 11% | 8% | ? | i
CCOc1ccc(-c2noc(-c3csc([C@@H]4C[C@H](O)[C@@H](CO)O4)n3)n2)cc1 | i | ? | -16% | -6% | 23µM* | i
O/N=C1/CC/C(=N\O)c2nn(-c3ccccc3)nc21 | i | 15µM* | -27% | -20% | 9.2µM* | i
CCCCCC/C=C/c1ccc([C@H]2[C@H]3C=CC[C@@H](C)[C@@H]3C(=O)N2Cc2ccccc2)c(F)c1 | i | ? | 4% | 13% | 16µM* | i
CCCN1CCN(CCCNC(=O)Cn2c(-c3cccs3)cc3cc(Cl)ccc32)CC1 | i | ? | · | · | ? | i
N#Cc1cnc2cc(-c3ccccc3)nn2c1N | 2.6µM* | 13% | ? | ? | -7% | ?
COc1cc([N+](=O)[O-])cc(/C=N/NC(=O)Cn2nc(C)cc2C)c1O | ? | ? | ? | ? | 23µM* | ?
COc1ccc(C(=O)NC(=S)N2CCN(C)CC2)cc1Br | i | 0% | 7% | 11% | -29% | i
